Hits are enriched below; roughly 0.52% of the tested compounds scored in any of these assays.
Sa growth inh: S. aureus growth inhibition; AID 720641; S. aureus RN4220 growth, OD600, 20 h, 42 °C; stronger effect = lower value; relative growth, % (no concentration beside the values); hit rate 0.53% among 170,000;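 active = relative growth at most 50% at the other temperature and 20+ points below 30 °C, or under 10% at both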
S aureus helic: S. aureus DNA helicase inhibition; inhibition, % (test concentration not listed); AID 485395; hit rate 0.05% among 120,000; purified S. aureus helicase, fluorescence unwinding assay; in the data active = inhibition above about 25%, passing the limit was not always enough
A number is an active result; – = inactive; · = not tested or not shown.

SMILES | Sa growth inh | S aureus helic
COc1ccc(NC(=O)NC2CC2)c(OC)c1 | – | –
Cc1cc(Cl)cc(C)c1OCCn1ccnc1 | – | –
CCN(CC)c1ccc2c(C)c(CO)c(=O)oc2c1 | – | –
CCCCC/C=C/CCC(=O)N[C@H]1[C@H](Oc2c3cc4cc2Oc2ccc(cc2Cl)[C@@H](O[C@@H]2O[C@H](CO)[C@@H](O)[C@H](O)[C@H]2NC(C)=O)[C@@H]2NC(=O)[C@H](NC(=O)[C@@H]4NC(=O)[C@H]4NC(=O)C(Cc5ccc(c(Cl)c5)O3)NC(=O)[C@H](N)c3ccc(O)c(c3)Oc3cc(O)cc4c3)c3ccc(O)c(c3)-c3c(OC4O[C@H](CO)[C@@H](O)[C@H](O)[C@@H]4O)cc(O)cc3[C@@H](C(=O)O)NC2=O)O[C@H](CO)[C@@H](O)[C@@H]1O (some centres not stated) | -0.1 | ·
O=C([C@@H]1CCCN1C(=O)c1cccs1)N1CCN(Cc2ccc3c(c2)OCO3)CC1 | – | –
CC1CCN(S(=O)(=O)c2ccc(NC(=O)/C=C/c3ccco3)cc2)CC1 | · | –
C=C(C)CSc1nc2ccccc2s1 | – | –
O=C(NCc1ccccc1Cl)c1ccc(Cn2cc(Cl)cn2)cc1 | 2.9 | –
CC(C)(C)NC(=S)Nc1cccc(Cl)c1 | – | –
CCOc1ccccc1C(=O)Nc1c(O)c2ccccc2oc1=O | – | –
Cc1[nH]n2c(=O)cc(-c3ccccc3)nc2c1-c1ccccc1 | 0.0 | –
COc1ccc(N2CCN(S(=O)(=O)c3cc(Br)cc4c3N(C(C)=O)C(C)C4)CC2)cc1 (configuration not stated) | – | –
COC(=O)c1cccc(C(=O)OC)c1 | – | –
Cc1cccc(N2C(=O)CSC23C(=O)N(CN2CCOCC2)c2ccccc23)c1 (configuration not stated) | – | –
CC1CCCCN1C(=O)Nc1c[nH]c2ccccc12 (configuration not stated) | 2.7 | –
O=C(C=C1SCCS1)c1cccs1 | – | ·
O=C(C1CCN(c2nccc(C(F)(F)F)n2)CC1)N1CCSCC1 | – | ·
Cc1nc2c(C(=O)NCCc3ccccc3)c[nH]n2c(=O)c1Cc1ccccc1F | 0.7 | ·
Clc1ccc(OCCn2ccnc2)c(Br)c1 | 3.1 | –
Cc1ccc2c(Cl)cc(Cl)c(OCC(=O)NCc3ccco3)c2n1 | -1.6 | –
CN(C)Cc1ccccc1CNC(=O)CC1C=CCC1 (configuration not stated) | – | –
CCn1c(O)c(C=N/C(=N/O)c2ccc(NC(=O)C3CC3)cc2)c(=O)n(CC)c1=S | – | –
COc1ccc(Nc2nc3nonc3nc2N2CCCCCC2)cc1 | – | –
CC(=O)N=Nc1c2[nH]c3ccccc3nc-2c2ccccc12 | 7.6 | –
CN(C)/C=C1\S/C(=N\S(=O)(=O)c2cccs2)N(c2ccccc2)C1=O | – | –
SMILES | Sa growth inh | S aureus helic
COc1ccc2nc(SCC(=O)c3cc4c5c(c3)CC(=O)N5CCC4)[nH]c2c1 | – | –
CC[C@H]1OC(=O)[C@H](C)[C@@H](O[C@H]2C[C@@](C)(OC)[C@@H](O)[C@H](C)O2)[C@H](C)[C@@H](O[C@@H]2O[C@H](C)C[C@H](N(C)C)[C@H]2O)[C@](C)(O)C[C@@H](C)C(=O)[C@H](C)[C@@H](O)[C@]1(C)O | -0.9 | ·
Nn1c2ccccc2n2cc(-c3ccccc3)nc12 | – | –
COC(=O)c1ccc(O)c(Sc2cc(C(=O)OC)ccc2O)c1 | 1.9 | –
O=C(CN1CCOc2ccccc21)N1CCC2(CC1)OCCO2 | – | –
CC1=C(c2ccc(C)cc2)S(=O)(=O)N=C1N1CCCCC1C (configuration not stated) | – | –
Cc1nc(CSc2nc3scc(-c4ccco4)c3c(=O)n2-c2ccccc2)cs1 | – | –
N#CC(C#N)=NNc1ccc(SC(F)F)cc1 | 0.9 | –
CCOC(=O)c1c(C)c(C)c(C)[nH]c1=S | – | –
CS(=O)(=O)c1ncc(Cl)c(C(=O)N2CCN(C(c3ccccc3)c3ccccc3)CC2)n1 | 4.2 | –
O=C(NCCN1CCOCC1)Nc1c[nH]c2ccccc12 | 3.2 | –
CCN1CCc2c(OC)cccc2C1=O | – | –
Cc1ccccc1Cc1c(C)nc2c(-c3ccccc3)c(C)[nH]n2c1=O | 0.5 | ·
Cn1cnc2cc(NCc3ccccc3Cl)ccc21 | – | –
Cc1ccc(F)cc1NC(=O)CNC(N)=O | – | –
CC1CN(C(=O)CC(C)c2ccccc2)CC(C)O1 (configuration not stated) | – | –
CCN1/C(=C/C=C2\SC(=S)N(C)C2=O)Oc2ccccc21 | – | –
CC1(C)[C@H](C(=O)O)N2C(=O)C[C@H]2S1(=O)=O | – | ·
COc1ccc(/C=N/N2CCN(C)CC2)cc1 | – | –
C=CCn1c(O)c(N=O)c2ccccc21 | – | –
COC(=O)c1c(NC(=O)/C=C/c2ccc(OC)cc2)sc(C)c1C | – | –
CN(c1ccccc1)S(=O)(=O)c1ccc(NC(=O)c2nc(S(C)(=O)=O)ncc2Cl)cc1 | -1.2 | ·
CN1C(=O)/C(=C\C(=O)c2cccs2)c2ccccc21 | 2.9 | –
CC1(C)C(C(=O)O)N2C(=O)CC2S1(=O)=O (configuration not stated) | 27.1 | –
COC(=O)c1cc(=O)n(-c2cc(Cl)cc(Cl)c2)[nH]1 | 13.4 | –
SMILES | Sa growth inh | S aureus helic
COc1ccc(N=Cc2cn(-c3ccccc3)nc2-c2cccs2)cc1 | – | –
CC(C)C(C(=O)NCc1ccco1)c1ccc(Cl)cc1 (configuration not stated) | – | –
CCS(=O)(=O)N1Cc2ccccc2CC1C(=O)NC1CCCCCC1 (configuration not stated) | – | –
C#CCn1c(COc2ccccc2)nc2ccccc21 | – | –
c1cncc(-c2nc(Nc3ccc4c(c3)OCO4)c3ccccc3n2)c1 | – | –
S=C(Nc1cccc(Cl)c1)Nc1cccc(Cl)c1 | 0.0 | ·
O=C1c2cccnc2C(=O)N1c1ccccc1 | – | –
O=C(Cn1nnc(-c2cccc(C(F)(F)F)c2)n1)Nc1ccc(F)cc1 | – | ·
Nc1ccccc1N1CCCC1 | 2.8 | –
COc1ccccc1-c1ncnn1C1=C(C#N)C2CCCCCC2S1 (configuration not stated) | – | –
CCOc1nnc(NS(=O)(=O)c2ccc(N=Cc3ccccc3O)cc2)s1 | 7.8 | –
CC1C/C(=N/Nc2nc3ccccc3[nH]2)CC(C)(C)C1 (configuration not stated) | – | –
O=C(NC(CO)Cc1ccccc1)c1ccccc1C(F)(F)F (configuration not stated) | – | –
COc1cccc(OCc2nnc(SCC(=O)NC(C)(C)C)o2)c1 | – | –
CNC(=O)c1c[nH]n2c(=O)c(Cc3ccccc3F)c(C)nc12 | – | ·

Screens from PubChem.
